In PubChem BioAssay (NCI) one finds growth data, which are given here for seven molecules.

Some test systems named below: HCT-15 colon; HT29 colon; SNB-75 CNS; SNB-19 CNS; U251 CNS; PC-3 prostate; SK-MEL-5 melanoma; UACC-62 melanoma; LOX IMVI melanoma; SK-MEL-28 melanoma; SK-MEL-2 melanoma; EKVX NSCLC; SN12C renal; UO-31 renal; TK-10 renal; ACHN renal; CAKI-1 renal; A498 renal; CCRF-CEM leukemia; MOLT-4 leukemia.
Holding throughout (test): NCI-60 one-dose screen, 48 h (100 = growth as untreated, 0 = no growth, -100 = all killed)
Holding throughout (details): 10 µM unless noted

The panel holds about 83,000 compounds, 20% with a hit somewhere; the sample as a whole holds those more often.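 The test compound was applied at a single concentration to cells in 96-well plates for 48 hours, and percent growth was recorded.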 A number with no mark means an inactive call. Calls of active or inactive are those of the source. How the source made its calls: active means growth percent below 10; inactive means the rest.

In the case of `Cc1ccc(NC(=O)Cn2cc(CN3CCN(c4ccnc5cc(Cl)ccc45)CC3)nn2)cc1`, the growth in the assay on HCT-15 colon is 84.7%; in the assay with HT29 colon, 105%; with SNB-75 CNS it was 70.7%; in the assay with SNB-19 CNS, 89.2%; in the assay with U251 CNS, 89.4%; in the assay on PC-3 prostate, 63.1%. Also, the growth with SK-MEL-5 melanoma was 77.7%; in the assay on UACC-62 melanoma, 77.7%; in the assay with LOX IMVI melanoma, 82.4%; with SK-MEL-28 melanoma it was 104%; with SK-MEL-2 melanoma it was 114%; with EKVX NSCLC, 80.7%. In addition, the growth with SN12C renal was 93.9%; in the assay with UO-31 renal, 62.7%; with TK-10 renal, 95.4%; in the assay with ACHN renal it was 81.1%; in the assay on CAKI-1 renal, 73.1%; with A498 renal, 88%. The growth is -31.6% (active) in the assay with CCRF-CEM leukemia and -15.7% (active) in the assay with MOLT-4 leukemia.
`COCCNC(=O)Nc1ccc2nc(-c3cccs3)c(-c3cccs3)nc2c1`: the growth is 90.9% in the assay on HCT-15 colon; 87.8% in the assay on HT29 colon; 81.6% in the assay with SNB-75 CNS; 95.5% in the assay on SNB-19 CNS; 96.7% in the assay with U251 CNS; 79.2% in the assay with PC-3 prostate. In addition, the growth was 89.5% in the assay on SK-MEL-5 melanoma; 85.1% in the assay with UACC-62 melanoma; 82.8% with LOX IMVI melanoma; 96.7% in the assay with SK-MEL-28 melanoma; 101% with SK-MEL-2 melanoma; 87.9% with EKVX NSCLC. In addition, the growth with SN12C renal is 94.7%; in the assay with UO-31 renal it was 74.4%; with TK-10 renal, 104%; in the assay on ACHN renal it was 89.3%; in the assay with CAKI-1 renal it was 89.8%; with A498 renal, 33.7%. Besides, the growth in the assay on CCRF-CEM leukemia is 96.8%; in the assay on MOLT-4 leukemia, 85.9%.
With `O=C(/C=C/c1cn(-c2ccccc2)nc1-c1ccc(Cl)cc1)c1ccc(F)cc1`, the growth was 58.8% in the assay with HCT-15 colon; 77% in the assay with HT29 colon; 74.6% in the assay on SNB-75 CNS; 76.1% in the assay with SNB-19 CNS; 76.6% with U251 CNS; 67.6% with PC-3 prostate. In addition, the growth in the assay with SK-MEL-5 melanoma was 86%; with UACC-62 melanoma, 59%; with LOX IMVI melanoma, 68.7%; in the assay on SK-MEL-28 melanoma, 106%; in the assay on SK-MEL-2 melanoma it was 88.6%; with EKVX NSCLC it was 116%. Moreover, the growth in the assay on SN12C renal was 78.1%; with UO-31 renal, 63.3%; in the assay with TK-10 renal it was 107%; with ACHN renal it was 77.7%; in the assay with CAKI-1 renal, 76.5%; in the assay on A498 renal, 96.5%. The results for the growth with CCRF-CEM leukemia and in the assay on MOLT-4 leukemia were 40% and 36.1%, respectively.
`CCCn1cc2c(=O)nc3sc(Cc4ccccc4)c(C)n3c2n1`: the growth with HCT-15 colon was 106%; in the assay on HT29 colon it was 98%; with SNB-75 CNS, 97.6%; with SNB-19 CNS, 98%; with U251 CNS, 93.2%; in the assay on PC-3 prostate it was 98.5%. Moreover, the growth was 107% in the assay on SK-MEL-5 melanoma; 95% with UACC-62 melanoma; 94% with LOX IMVI melanoma; 123% in the assay on SK-MEL-28 melanoma; 93.7% with SK-MEL-2 melanoma; 104% in the assay on EKVX NSCLC. For the same molecule, the growth in the assay with SN12C renal was 104%; in the assay with UO-31 renal it was 78.5%; with TK-10 renal it was 92.9%; in the assay with ACHN renal, 109%; in the assay on CAKI-1 renal, 87.7%; with A498 renal, 100%. In addition, the growth in the assay with CCRF-CEM leukemia is 92.3%; with MOLT-4 leukemia, 78%.
Take `COc1ccc2c(c1)N(CCO)C1=C(C(=O)OC1)C2c1cccc(F)c1` (stereo not given): the growth with HCT-15 colon is 7.3% (active); in the assay on HT29 colon, 3.98% (active); in the assay on SNB-75 CNS, 35.7%; with SNB-19 CNS, 27.8%; in the assay with U251 CNS it was 16.9%; in the assay on PC-3 prostate, 25.6%. Further, the growth is 12.3% in the assay on SK-MEL-5 melanoma; 40% in the assay with UACC-62 melanoma; 27.5% with LOX IMVI melanoma; 47.9% in the assay on SK-MEL-28 melanoma; 31.3% with SK-MEL-2 melanoma; 38.9% with EKVX NSCLC. For the same molecule, the growth in the assay on SN12C renal is 45.2%; in the assay on UO-31 renal, 46.3%; in the assay with TK-10 renal, 61.2%; in the assay with ACHN renal, 27.6%; in the assay with CAKI-1 renal, 31.3%; in the assay with A498 renal, -4.39% (active). Also, the growth was 9.38% (active) in the assay with CCRF-CEM leukemia and 16.3% in the assay with MOLT-4 leukemia.
Turning to `CCO/C=N/C1=C(C#N)C(c2ccc(Cl)cc2)c2sc3c(F)cccc3c2O1` (stereo not given), the growth in the assay with HCT-15 colon was 35.7%; in the assay on HT29 colon it was 89.5%; with SNB-75 CNS, 42.6%; with SNB-19 CNS, 51.2%; with U251 CNS, 45.7%; in the assay on PC-3 prostate it was 67.1%. In addition, the growth in the assay on SK-MEL-5 melanoma is 64.9%; in the assay with UACC-62 melanoma, 35.9%; in the assay on LOX IMVI melanoma, 51.8%; in the assay with SK-MEL-28 melanoma, 73.6%; in the assay with SK-MEL-2 melanoma, 14.2%; with EKVX NSCLC, 75.7%. Besides, the growth is 79.7% in the assay with SN12C renal; 66% in the assay on UO-31 renal; 88.1% in the assay on TK-10 renal; 92.3% in the assay on ACHN renal; 41.3% in the assay on CAKI-1 renal; 56.5% with A498 renal. For the same molecule, the growth with CCRF-CEM leukemia is 38.1%; in the assay with MOLT-4 leukemia it was 71.5%.
For the molecule `Cc1[nH]c(=O)[nH]c(=O)c1Br`, the growth in the assay with HCT-15 colon was 106%; with HT29 colon, 131%; in the assay on SNB-75 CNS, 91.6%; in the assay on SNB-19 CNS, 98%; in the assay with U251 CNS it was 98.2%; in the assay with PC-3 prostate, 97.9%. For the same molecule, the growth was 112% in the assay with SK-MEL-5 melanoma; 97.3% in the assay with UACC-62 melanoma; 104% with LOX IMVI melanoma; 114% in the assay on SK-MEL-28 melanoma; 148% in the assay on SK-MEL-2 melanoma; 106% in the assay on EKVX NSCLC. Besides, the growth in the assay on SN12C renal is 98%; in the assay on UO-31 renal, 105%; in the assay on TK-10 renal, 114%; with ACHN renal it was 104%; in the assay with CAKI-1 renal it was 92.9%; with A498 renal it was 103%. Also, the results for the growth in the assay on CCRF-CEM leukemia and in the assay on MOLT-4 leukemia were 107% and 94%, respectively.
